From PubChem BioAssay (EPA / NIEHS)
Inconclusive results are not listed. Calls of active or inactive are those of the source. How the source made its calls: active means hit-call score of the fitted dose curve at least 0.9, where 1 is the maximum; inconclusive means response in the unintended direction; inactive means score below 0.9.

Experiment: IUF_NPC5_oligodendrocyte_differentiation_120hr: Leibniz Research Institute for Environmental Medicine (IUF) 120-hour Oligodendrocyte Differentiation Assay (NPC5) (AID 2284304);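 further: share of O4-positive cells among Hoechst nuclei found by CNN image analysis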
Procedure: IUF_NPC2-5 is a cell-based, multiplexed assay that uses hNPC, a human primary neural progenitor cells, with measurements taken at 72 or 120 hours after chemical dosing in a 96-well plate. Human neural progenitor cells (hNPC) are generated from human fetal brain cortex at gestational week (GW) 16-19. In the neural progenitor cell migration and differentiation assay (NPC2-5), hNPCs grown as spheres are plated on an extracellular matrix and migrate and differentiate out of the sphere core. The processes radial glia migration, neuronal and oligodendrocyte migration as well as neuronal differentiation, neuronal morphology and oligodendrocyte differentiation are studied using automated phase contrast imaging and automated fluorescence imaging in combination with high content image analysis. In parallel, the cell viability is assessed using an alamar blue viability assay and the cytotoxicity using a lactate dehydrogenase dependent membrane integrity assay.IUF_NPC5_oligodendrocyte_differentiation_120hr is one of 12 assay components measured from the IUF_NPC2-5 assay. Oligodendrocyte differentiation at 120 hr is determined as the number of all O4-positive cells in percent of the number of Hoechst-positive nuclei in the total neurosphere migration area (see IUF_NPC2a_ glia_migration_120hr) after 120 hr of migration/differentiation. Oligodendrocytes are automatically identified using a convolutional neural network (CNN) that was trained using manually annotated images of differentiated oligodendrocytes.Data from the IUF_NPC5_oligodendrocyte_differentiation_120hr component was analyzed at the endpoint IUF_NPC5_oligodendrocyte_differentiation_120hr in the positive analysis fitting direction relative to DMSO as the negative control and baseline of activity. Using a type of differentiation reporter, loss-of-signal activity can be used to understand developmental effects.
Culture protocol: After the cell expansion period the cells are cultured for up to four weeks in which they are passaged every week as described in 3.6. Between one to three days after passaging spheres at a size of 0.3 mm are picked for the test method. For the assessment of neural progenitor cell migration and differentiation, the spheres are plated on poly-D-lysine/laminin coated 96-well flat bottom plates in differentiation medium (N2) to initiate migration and differentiation. Thereby one 0.3 mm big sphere is plated in the middle of a well. The differentiation medium consists of DMEM and Ham's F12 at a ratio of 3 to 1 supplemented with 1% N2 and 1% penicillin and streptomycin. Within 5 days NPCs radially migrate out of the sphere core and differentiate into radial glia cells (nestin positive), neurons (TUBB3 positive), oligodendrocytes (O4 positive) and astrocytes (GFAP positive). Cultivation during the test method is performed at 37C and 5% CO2 at a ph of 7.2-7.6.Exposure: 0.3 mm big hNPC are plated in the already prepared test conditions. Exposure starts at day 0 of differentiation and is continued over five days of differentiation until the experiment is terminated. Cells are fed with fresh medium at day 3 of differentiation. Therefore, half of the test condition solution (e.g. solvent control or compound dilution) is replaced by freshly prepared test condition solution.Test Method: Migration distance and cytotoxicity is determined after 72 hours based on brightfield images of each well. The assay is terminated by the assessment of cell viability and cytotoxicity as well as cell fixation after 120 h. Immunocytochemistry is performed for Hoechst positive nuclei, TUBB3 positive neurons and O4 positive oligodendrocytes. On the ICC images, migration after 120 hours, neuronal and oligodendrocyte number, neuronal morphology and neuron/oligodendrocyte specific migration is assessed. immunocytochemical staining (ICC) generates an image for each sphere. […]

SMILES | outcome | AC50
N#CN=C1SCCN1Cc1ccc(Cl)nc1 | inactive | –
COP(=S)(OC)SCn1nnc2ccccc2c1=O | inactive | –
CO/N=C(/C1=NOCCO1)c1ccccc1Oc1ncnc(Oc2ccccc2Cl)c1F | inactive | –
CCNC(=O)NC(=O)C(C#N)=NOC | inactive | –
Cc1c(COC(=O)[C@@H]2[C@H](/C=C(\Cl)C(F)(F)F)C2(C)C)cccc1-c1ccccc1 | – | 1.25 µM (active)
CC(C)(C)C(=O)C(Oc1ccc(Cl)cc1)n1cncn1 (stereo not drawn) | inactive | –
CCSC(=O)N1CCCCCC1 | inactive | –
C=C(C)CN(CC)c1c([N+](=O)[O-])cc(C(F)(F)F)cc1[N+](=O)[O-] | inactive | –
CN/C(=N\[N+](=O)[O-])NCc1cnc(Cl)s1 | inactive | –
O=C(Nc1ccccc1-c1ccc(Cl)cc1)c1cccnc1Cl | inactive | –
CC1(C)C(C=C(Cl)Cl)C1C(=O)OC(C#N)c1cccc(Oc2ccccc2)c1 (stereo not drawn) | inactive | –
CS(=O)(=O)c1cc(C(F)(F)F)ccc1C(=O)c1cnoc1C1CC1 | inactive | –
COC(=O)N(C(=O)N1CO[C@@]2(C(=O)OC)Cc3cc(Cl)ccc3C2=N1)c1ccc(OC(F)(F)F)cc1 | – | 1.99 µM (active)
